# Reference: PubChem BioAssay AID463173 (ICCB-Longwood Screening Facility, Harvard Medical School, 2010)
# The whole screen tested about 52,000 compounds, of which about 1,700 (3.3%) were called active. Many of the other results were omitted from the sample, so actives are more common in it than they were. Values without a mark were called inactive. Cut-off read from the data, not from the text of the source: active = survival mostly below about 52% (no sharp cut-off); inactive = mostly above about 56%.
# Tested on: Wild type
# Assay: growth inhibition of S. aureus wild type versus tarO mutant, primary screen, teichoic acid synthesis inhibitors, RN4220, OD600 (AID 463173)
# Conditions: S. aureus RN4220 wild type/DeltatarO growth, OD600, 18 h, stronger effect = lower value, screened at 18.75 µg/mL (by protocol)
row,SMILES,survival
1,CCOC(=O)c1cnc(N2CCN(c3cccc(C)c3C)CC2)c2ccccc12,85%
2,CCN(Cc1ccccc1)S(=O)(=O)c1ccc(F)c(C(=O)Nc2ccc(C(C)C)cc2)c1,95%
3,COCCNC(=O)c1ccc2c(=O)n(CCc3ccccc3)c(SCC(=O)CC(=O)OC)nc2c1,78%
4,CCc1ccc(NC(=O)CC2C(=O)N(c3cccc(OC)c3)C(=O)N2C2CCCC2)cc1 (configuration not stated),120%
5,O=C(Nc1ncn[nH]1)C(F)(F)C(F)F,108%
6,CC(C)c1ccc(C2=CC(c3cccc(Cl)c3)n3c(nc4ccccc43)N2)cc1 (configuration not stated),60%
7,Cc1cc(NS(=O)(=O)c2ccc3nc(-c4ccccc4)[nH]c3c2)ccc1Br,-4% (active)
8,COc1ccc(-c2noc(COc3ccc(Br)cc3C)n2)cc1OC,11% (active)
9,CCOc1cc(Cn2c(-c3ccc(O)c(OCC)c3)nc3ccccc32)ccc1O,80%
10,CCOc1cccc(C2c3c(-c4cc(C)ccc4O)n[nH]c3C(=O)N2Cc2ccco2)c1 (configuration not stated),27%
11,CCOc1ccc(NC(=O)N(Cc2c[nH]c3ccccc23)C2CCCCCC2)cc1,83%
12,CCCc1cc(=O)[nH]c2nnc(SC(C)CC)n12 (configuration not stated),80%
13,Cc1ccc(Cl)cc1N1CCN(C(=O)CCS(=O)(=O)c2cc(Br)cc3c2N(C(=O)C2CC2)CC3)CC1,80%
14,COc1ccc(N2CC3=C(C2=O)C(c2ccc(O)c(OC)c2)NC(=O)N3C)cc1 (configuration not stated),71%
15,COC(=O)C1CCN(S(=O)(=O)c2ccc(OC)cc2)CC1,102%
16,CCCCN(C)C(=O)Cn1ncc2c([nH]c3ccc(C)cc32)c1=O,81%
17,COc1ccc(-c2ccc(NS(=O)(=O)c3cccc(Cl)c3)cc2)nn1,82%
18,CCOC(=O)c1ccc(NC(=O)CCCn2c(=O)c3cccn3c3ccccc32)cc1,78%
19,COC(=O)c1sccc1S(=O)(=O)N1CCN(c2cccc(C)c2C)CC1,67%
20,Cc1ccccc1Cn1nnc2sc3c(c2c1=O)CCCC3,0% (active)
21,COc1ccc2c(c1)c1c(c(=O)n(-c3ccc(C)cc3)c(=O)n1CC(=O)NCc1ccc(C)cc1)n2C,70%
22,CCOC(=O)c1cnc2c(ccc3ccccc32)c1Nc1ccc(C(C)=O)cc1,0% (active)
23,CC1=C(c2ccc(C(C)C)cc2)S(=O)(=O)NC1=NCc1ccccc1Br,82%
24,CCOC(=O)c1cnc2ccc(OCC)cc2c1N1CCN(c2cccc(Cl)c2)CC1,-9% (active)
25,COc1ccc(-c2noc(CN(C(=O)C(C)Oc3ccc(C)cc3)C(C)C)n2)cc1 (configuration not stated),77%
26,O=C1OC(c2ccccc2)=C/C1=C/N1CCOCC1,116%

row,SMILES,survival
1,CCc1ccc(OCC(=O)Nc2ccc3c(c2)c2ccccc2n3CC)cc1,69%
2,COc1ccccc1CNC(=O)CCS(=O)(=O)c1ccc2c(c1)CC(C)N2C(=O)C1CC1 (configuration not stated),0% (active)
3,Cc1ccccc1Cn1c(=O)n(CCc2ccccc2)c(=O)c2ccccc21,4% (active)
4,CCN(CC)c1cc2c(cc1F)c(=O)c(S(=O)(=O)c1cccc(C)c1)cn2C,112%
5,COc1ccc(Cl)cc1NC(=O)Cn1nnc(C(=O)NCc2ccc3c(c2)OCO3)c1N,81%
6,COc1ccc(-n2c(=O)c3sc4ccccc4c3n(C)c2=O)cc1,83%
7,Cc1ccc(S(=O)(=O)C(=O)Nc2cccc3nsnc23)cc1,93%
8,Cc1nn(C)c2c1c(C(F)(F)F)cc(=O)n2CC(=O)N1CCCCC1,67%
9,CCOc1ccccc1CNC(=O)c1ccc(N2Cc3ccccc3Oc3ncccc32)s1,84%
10,Cc1cccc(N2CCN(S(=O)(=O)c3ccc(F)c(C(=O)Nc4ccc(C(C)C)cc4)c3)CC2)c1C,75%
11,CC(C)c1ccc2oc(-c3cc(NC(=O)c4cccnc4)ccc3Cl)nc2c1,1% (active)
12,Cc1cccc(NC(=O)c2ccc3oc(=O)c(S(=O)(=O)c4ccc(F)cc4)cc3c2)c1C,127%
13,CC1CCCCN1CCCNC(=O)c1cc(Sc2ccc(Cl)cc2)nc2ccccc12 (configuration not stated),78%
14,Cc1ccc(OCCCC(=O)Nc2sc3c(c2C(N)=O)CCC(C)C3)cc1 (configuration not stated),148%
15,CCCCOc1ccc(CNC(=O)c2cc3n(n2)CCCN(Cc2ccc(C)cc2)C3=O)cc1,63%
16,CCCCNC(=O)c1cnc2c(-c3ccc(OCC)c(OCC)c3)c(C)nn2c1-c1ccccc1,80%
17,O=S(=O)(c1ccccc1)n1nc(-c2ccccc2)nc1NCc1ccc(Cl)cc1,73%
18,CCOCCc1nn2c(=O)cc(COC(=O)c3ccccc3OC)nc2s1,78%
19,COc1ccccc1Cc1nc2ccccc2nc1SCC(=O)Nc1ccc2c(c1)OCO2,45%
20,CC1CCCCN1CC(=O)N1CCN(C(=O)CN2CCCCC2C)CC1 (configuration not stated),106%
21,Cc1nnc(SCC(=O)N(C2CCCCC2)C2CCCCC2)[nH]c1=O,117%
22,COc1ccc(Cl)cc1NC(=O)NCCn1c(=O)oc2ccc(C)cc21,62%
23,CCC(C)NC(=O)c1cc2cc(S(=O)(=O)N3CCCCC3)ccc2n1C (configuration not stated),14% (active)
24,COc1cc(OC)c(OC)cc1CN1CCc2nc(N3CCN(C)CC3)ncc2C1,82%
25,Cc1ccc2nc(COc3ccccc3NC(=O)C(C)(C)C)cc(=O)n2c1,66%
26,Oc1ccccc1-c1nc(-c2cccs2)c(-c2cccs2)[nH]1,-11% (active)

row,SMILES,survival
1,CC(=O)c1cccc(Nc2c3c(nc4nc(-c5cccs5)nn24)CCCC3)c1,76%
2,Cc1cc2ncn(CCCCOc3ccccc3)c2cc1C,20% (active)
3,CCN(CC)CCNC(=O)c1ccc(-n2c(-c3ccccc3)cc3c2CCCC3)cc1,2% (active)
4,COc1nnc(-c2ccc(N3CCCCC3)c(NC(=O)c3ccc(Cl)cc3)c2)c2ccccc12,96%
5,Cn1c(=O)c2c(-c3ccccc3)n3c(c2n(C)c1=O)C(c1ccco1)Nc1ccccc1-3 (configuration not stated),85%
6,CCCCCn1c(CCCNC(=O)c2ccccc2OC)nc2ccccc21,68%
7,CCCCNC(=O)C1CCN(S(=O)(=O)c2ccc3c(ccn3CC)c2)CC1,124%
8,O=C1CN(C(=O)c2ccccc2C(F)(F)F)C(c2ccccc2)c2cc(F)ccc2N1 (configuration not stated),66%
9,CCOC(=O)c1cnc2ccc(Cl)cc2c1Nc1ccc(OCC)cc1,-3% (active)
10,Cc1cccc(NC(c2nnc(-c3ccccc3)o2)c2ccc(F)cc2Cl)c1C (configuration not stated),55%
11,O=C(CCC1N=C2c3ccccc3N=C(SCc3ccccc3F)N2C1=O)NCc1ccc(F)cc1 (configuration not stated),73%
12,Cc1n[nH]c(=S)n1CC(=O)N1c2ccccc2CCc2ccccc21,102%
13,COc1ccccc1N1CCN(C(=O)c2nc(-c3ccc(C)cc3)n3c2CCCCC3)CC1,85%
14,Cc1cc(C)cc(Oc2nc3c(C)cccn3c(=O)c2/C=C(\C#N)c2nc3ccccc3[nH]2)c1,69%
15,COc1ccc(CCNc2nc3c(-c4cccc(C(F)(F)F)c4)nnn3c3ccccc23)cc1OC,83%
16,CCCN1C(=O)C(O)(CC(=O)c2ccc(OC)c(OC)c2)c2ccccc21 (configuration not stated),130%
17,CCc1cccc(C)c1NC(=O)CN1CCCN(Cc2ccc(C)cc2)S1(=O)=O,0% (active)
18,O=C(N/N=C1/SCC(=O)N1Cc1ccco1)c1ccccc1F,97%
19,O=c1cc(-c2ccccc2)nc(SCc2nc(-c3ccc(C(F)(F)F)cc3)no2)[nH]1,150%
20,CC(=O)c1cccc(NC(=O)C2CCN(S(=O)(=O)c3ccc4c(c3)oc(=O)n4C)CC2)c1,90%
21,CCn1c2c(c(=O)n3ncc(C(=O)Nc4ccc(Cl)cc4C)c13)CN(Cc1ccc(OC)cc1)CC2,76%
22,Cc1nc2c(C(=O)NCCc3ccc(Cl)cc3)cnn2c(C)c1Cc1c(F)cccc1Cl,59%
23,Cc1cccc(NC(=O)c2c(NC(=O)c3ccccc3)sc3c2CCC3)c1,80%
24,CCOc1ccc(-c2nc(CSCC(=O)N3CCN(c4ccc(F)cc4)CC3)c(C)o2)cc1,113%
25,CCOc1cc(C(=O)Nc2ccc(-c3nnc4n3CCCCC4)cc2)cc(OCC)c1OCC,88%
26,Cc1cc(-n2c(C)nc3ccccc3c2=O)ccc1NC(=O)c1cccc([N+](=O)[O-])c1C,-2% (active)

row,SMILES,survival
1,Cc1ccc(Cl)cc1-n1c(=O)c2sc3ccccc3c2n(Cc2ccccc2)c1=O,77%
2,Cc1ccc(C)c(NC(c2ccccc2)c2nnc(-c3ccccc3F)o2)c1 (configuration not stated),5% (active)
3,CCOC(=O)c1ccccc1NC(=O)NCc1cccn1Cc1ccc(F)cc1,84%
4,CC(C)(C)OC(=O)N1CCC(c2c(C(=O)NCc3ccccn3)cnn2-c2ccccc2Cl)CC1,-6% (active)
5,CCn1c2ccccc2c2cc(CN3CCN(Cc4ccc(Cl)cc4)CC3)ccc21,-2% (active)
6,O=C(NC1CCCC1)c1ccc2c(=O)n(Cc3ccccc3)c(SCc3ccccc3)nc2c1,83%
7,CCOC(=O)/C(C#N)=C(\O)c1ccccc1,104%
8,COc1ccc(N2CCN(C(=O)c3cc4c(=O)n(Cc5cccs5)ccc4nc3C)CC2)cc1,101%
9,COc1cccc(-n2c(=O)c3c4c(sc3n(Cc3ccccc3C#N)c2=O)CCCC4)c1,80%
10,COc1cc(OC)c(NC(=O)CSc2nccn2C)cc1Cl,75%
11,Cc1ccc(C)c(CSc2nc3ccncc3n2Cc2nc(-c3ccccc3Cl)oc2C)c1,61%
12,CC(Sc1nc(=O)cc(N)n1CCc1ccccc1)C(=O)Nc1ccccc1C#N (configuration not stated),75%
13,Cn1c(C(=O)NCCc2ccccc2)cc2cc(S(=O)(=O)N3CCCCC3)ccc21,73%
14,COc1ccc(NC(=O)N2CCN(c3cc(-c4noc(C)n4)ccc3C)CC2)c(OC)c1,133%
15,CC(C)(C)C(=O)NCCc1nc2ccccc2n1CCCCOc1ccc(Cl)cc1,28%
16,COc1ccc(C(C(=O)NC2CCCC2)N(Cc2ccc(C)cc2)C(=O)c2ccn[nH]2)cc1OC (configuration not stated),103%
17,Cc1sc2c(c1C)c(=O)n(CCc1ccccc1)c(=O)n2Cc1cccc(F)c1,9% (active)
18,CCc1cccc(C)c1Nc1c(-c2ccsc2)nc2ncccn12,66%
19,CCOc1cccc2sc(NC(=O)c3ccc(S(=O)(=O)N4CCCCC4)cc3)nc12,75%
20,CCOCCCn1c(SCC(=O)NCCCOC)nc2c(sc3ccccc32)c1=O,134%
21,COc1ccccc1CNc1nc2ccccc2c2nc(-c3cccc(C)c3)nn12,9% (active)
22,Cc1ccc(Nc2c(-c3ccsc3)nc3cccc(C)n23)cc1,19%
23,O=C(/C=C/c1cn(CC(O)CN2CCCCCC2)c2ccccc12)c1ccc(Br)cc1 (configuration not stated),14% (active)
24,COc1ccc2c(c1)CC(NC(=O)Nc1ccc(NC(C)=O)cc1)CO2 (configuration not stated),121%
